The nature of experiment [1]: Nuclear factor erythroid 2-related factor 2/antioxidant responsive element (Nrf2/ARE) small molecule agonists: qHTS cell viability counter screen in human keratinocytes (AID 1919968; active = well fitted curve in the direction sought with a large enough effect in the repeat runs; an effect the other way counts as inactive or inconclusive; note: nearly all actives have a fitted effect of over 55% in size; note: potency is the fitted concentration of half-maximal effect). The method, boiled down:
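Cytotoxicity was multiplexed with the Nrf2/ARE luciferase assay in the same wells. Stably transfected HaCaT keratinocytes were treated with test compounds for 23 h at 37 C. Cell viability was then measured by CellTiter-Fluor fluorescence.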

Experiment [2] deals with Gonadotropin-releasing hormone receptor (Homo sapiens) (UniProt P30968). The experiment can be described thus: Human gonadotropin-releasing hormone receptor (GnRHR) small molecule agonists, calcium flux assay in GnRHR-HEK293 cells (AID 1920063). Note: nearly all actives have a fitted effect of over 35% in size. The method, boiled down: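 Agonist activity was measured as intracellular calcium flux in HEK293 cells engineered to stably express human GnRHR. After dye loading for 1 hour at 37 C, compounds in DMSO were added and fluorescence was followed for 3 minutes.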
Background: A change in cytosolic calcium serves as a functional read-out for many receptors and channels.

Experiment [3] concerns the target KiSS-1 receptor (Homo sapiens) (UniProt Q969F8). Briefly: Human kisspeptin (KISS1R) small molecule agonists, calcium flux assay in KISS1R-HEK293 cells (AID 1920064; active = well fitted curve in the direction sought with a large enough effect in the repeat runs; an effect the other way counts as inactive or inconclusive). In short, it runs like this: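 Agonist activity is monitored as intracellular calcium rise in engineered HEK293 cells carrying human KISS1R. Cells are dye-loaded for 1 h at 37 C before compound addition, and fluorescence is recorded for 3 min.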

Experiment [4] can be described thus: p53 small molecule agonists, cell-based qHTS assay with human liver microsomes (AID 1963577).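 Note: p53 response element beta-lactamase reporter cells with liver microsomes plus NADPH.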 The method, boiled down:
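With metabolic activation: human liver microsomes (0.5 mg/mL final) plus NADPH (0.5 mg/mL final) added alongside compounds to p53RE-bla cells; 16 h 37 C exposure; beta-lactamase read by LiveBLAzer fluorescence.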
(Quantitative high-throughput screening tests each substance at several concentrations.)

A short description of experiment [5]: p53 small molecule agonists, cell-based qHTS assay with rat liver microsomes (AID 1963578). The method, boiled down: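 Metabolic activation by rat liver microsomes and NADPH, each 0.5 mg/mL final, added right after compounds to p53RE-bla reporter cells (4,000/well, plated 5 h earlier). 16 h at 37 C, then LiveBLAzer substrate for 2 h at room temperature in the dark; fluorescence read-out.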

Experiment [6] is described as follows: p53 small molecule agonists, cell-based qHTS assay with human liver microsomes: qHTS cell viability counter screen (AID 1963579). Note: nearly all actives have a fitted effect of over 45% in size. The method, boiled down: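 Metabolic activation used human liver microsomes and NADPH, both 0.5 mg/mL final, over 16 hours at 37 C on p53RE-bla cells (4,000/well). Cytotoxicity measured by CellTiter-Glo luminescence, 30 min at room temperature.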

Experiment [7] is described as follows: p53 small molecule agonists, cell-based qHTS assay with rat liver microsomes: qHTS cell viability counter screen (AID 1963580). Note: nearly all actives have a fitted effect of over 45% in size. The method, boiled down:
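Counter screen for cytotoxicity under metabolic activation: rat liver microsomes and NADPH, 0.5 mg/mL final each, added with compounds to p53RE-bla HCT-116 cells; 16 h at 37 C, then ATP luminescence read.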

A short description of experiment [8]: p53 small molecule agonists, cell-based qHTS assay: qHTS cell viability counter screen (AID 1963581). Note: nearly all actives have a fitted effect of over 45% in size. Note: potency is the fitted concentration of half-maximal effect. The method, boiled down: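 Viability was counter-screened in parallel with the p53 agonist reporter by measuring intracellular ATP luminescence in the same HCT-116 p53RE-bla wells after 16 h compound treatment at 37 C.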
Experiment [9] in a line: p53 small molecule agonists, cell-based qHTS assay (AID 1963582; active = well fitted activation curve with a large enough effect in the signal ratio in the repeat runs, not every such curve was filed as active; the % refers to the signal ratio). In short, it runs like this: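 Cells carrying a p53-responsive bla reporter are treated with test compounds for 16 h at 37 C; beta-lactamase activity is then detected with LiveBLAzer B/G FRET substrate after 2 h at room temperature.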
In experiment [10] the target is 5-hydroxytryptamine receptor 2A (Homo sapiens) (UniProt P28223). Briefly: 5-hydroxytryptamine receptor 2A (HTR2A) small molecule antagonists, cell-based qHTS assay (AID 1963586). Note: nearly all actives have a fitted effect of over 45% in size. In short, it runs like this:
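CHO cells stably expressing human HTR2A were plated for 18 h at 37 C, then loaded with calcium dye for 1 h. Compounds were preincubated 5 min at room temperature before DOI (4 nM solution) was added. Kinetic fluorescence was read for 3 min.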

Experiment [11] shares this target. The experiment can be described thus: 5-hydroxytryptamine receptor 2A (HTR2A) small molecule agonists, cell-based qHTS assay (AID 1963587). Note: nearly all actives have a fitted effect of over 30% in size. In short, it runs like this:
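HTR2A-CHO cells, plated 18 h at 37 C/5% CO2, dye-loaded 1 h at 37 C; compounds in DMSO added by pin tool (agonist mode). Intracellular calcium flux read as kinetic fluorescence on FDSS over 2 min at 1 s intervals.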

Experiment [12] has as its target Muscarinic acetylcholine receptor M1 (Homo sapiens) (UniProt P11229). Briefly: Cholinergic receptor muscarinic 1 (CHRM1) small molecule agonists, cell-based qHTS assay (AID 1963589). Note: nearly all actives have a fitted effect of over 35% in size. The method, boiled down: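 Cells were plated and incubated 18 h at 37 C/5% CO2, loaded with calcium dye for 1 h at 37 C, then treated with compounds in DMSO. Fluorescence was recorded kinetically at 1 sec intervals.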

Experiment [13] can be described thus: cAMP Responsive Elements (CRE) small molecule agonists, cell-based qHTS assay (AID 1963590). The method, boiled down:
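Cells carrying a CRE-driven beta-lactamase reporter (HEK 293T) are seeded, incubated overnight (18 h), and treated with test compounds for 3 h at 37 C; reporter activity is then detected with a FRET substrate after 2 h at room temperature.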

Experiment [14] is described as follows: cAMP Responsive Elements (CRE) small molecule antagonists, cell-based qHTS assay (AID 1963591; active = well fitted inhibition curve with a large enough effect in the signal ratio in the repeat runs, not every such curve was filed as active; the % refers to the signal ratio). In short, it runs like this: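 Cells (CRE-bla HEK 293T, DMEM with 10% dialyzed FBS and 25 mM HEPES) are seeded and incubated 18 h. Compounds are added with NKH477 agonist at 0.25 uM final for 3 h, then FRET substrate for 2 h.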
Experiment [15] deals with Beta-2 adrenergic receptor (Homo sapiens) (UniProt P07550). Briefly: Adrenergic beta2 receptor (ADRB2) small molecule antagonists, cell-based qHTS assay (AID 1963592). Note: series mostly up to about 92 µM; nearly all actives have a fitted effect of over 50% in size. The method, boiled down: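 Assay format: CHO-ADRB2 cells, 18-20hr seeding at 37C/5% CO2, then compound plus 1nM isoproterenol agonist mix for 0.5hr RT. Homogeneous time-resolved fluorescence cAMP detection after 1hr, expressed as 665/615 nm ratio.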

For experiment [16], the target named is D(2) dopamine receptor (Homo sapiens) (UniProt P14416). The experiment can be described thus: Dopamine D2 receptor (DRD2) small molecule agonists, cell-based qHTS assay (AID 1963594). Note: nearly all actives have a fitted effect of over 35% in size. The method, boiled down: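 HEK293 cells stably expressing DRD2 were cultured 24 h at 37 C, then given Ro20-1724 (0.1 mM final) and compounds for 10 min at room temperature. NKH477 (200nM) was then added for 30 min. cAMP was read by HTRF.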

Experiment [17] has the same target. The experiment can be described thus: Dopamine D2 receptor (DRD2) small molecule antagonists, cell-based qHTS assay (AID 1963595; active = well fitted inhibition curve with a large enough effect in the signal ratio in the repeat runs, with a control signal flat; the % refers to the signal ratio; note: potency is the fitted concentration of half-maximal effect). The method, boiled down:
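Antagonist mode in DRD2-HEK293 cells: after compound addition with 0.1 mM Ro20-1724, cells received quinpirole (12 nM) and NKH477 (200 nM) for 30 min at room temperature; HTRF cAMP read after 1 h detection.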

Experiment [18] is described as follows: G protein-coupled receptor (GPCR) small molecule agonists, calcium flux assay: HEK293 wild type cell line counter screen (AID 1920065). In short, it runs like this:
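Seed cells, incubate 18 h (37 C, 5% CO2); add calcium dye, 1 h at 37 C; pin-transfer compounds, ATP control or DMSO; read fluorescence 480/540 nm each second for 3 min.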

In experiment [19] the target is Muscarinic acetylcholine receptor M1 (Homo sapiens) (UniProt P11229). Briefly: Cholinergic receptor muscarinic 1 (CHRM1) small molecule antagonists, cell-based qHTS assay (AID 1963588). Note: nearly all actives have a fitted effect of over 40% in size. Note: potency is the fitted concentration of half-maximal effect. In short, it runs like this:
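Compounds were tested at 15 concentrations in three independent runs. Dye-loaded CHRM1-CHO cells were exposed 5 min at room temperature before stimulation by acetylcholine added at 50nM. Intracellular calcium was read kinetically on FDSS for 3 min.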

Experiment [20] concerns the target Beta-2 adrenergic receptor (Homo sapiens) (UniProt P07550). The experiment can be described thus: Adrenergic beta2 receptor (ADRB2) small molecule agonists, cell-based qHTS assay (AID 1963593).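 Note: CHO cells stably overexpressing human ADRB2.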 The method, boiled down:
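CHO cells stably over-expressing ADRB2 were plated overnight at 37C, then dosed with compounds plus a stimulation mix containing 100uM IBMX and 25uM Ro-20-1724 for 0.5hr at room temperature. cAMP was measured by HTRF competition, 1hr.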

A number with no mark means an inactive call. Inconclusive results are not listed. Calls of active or inactive are those of the source. Unless noted, calls come from the whole dose curve.

Sequence of 5-hydroxytryptamine receptor 2A (Homo sapiens) (P28223 whole entry, looked up): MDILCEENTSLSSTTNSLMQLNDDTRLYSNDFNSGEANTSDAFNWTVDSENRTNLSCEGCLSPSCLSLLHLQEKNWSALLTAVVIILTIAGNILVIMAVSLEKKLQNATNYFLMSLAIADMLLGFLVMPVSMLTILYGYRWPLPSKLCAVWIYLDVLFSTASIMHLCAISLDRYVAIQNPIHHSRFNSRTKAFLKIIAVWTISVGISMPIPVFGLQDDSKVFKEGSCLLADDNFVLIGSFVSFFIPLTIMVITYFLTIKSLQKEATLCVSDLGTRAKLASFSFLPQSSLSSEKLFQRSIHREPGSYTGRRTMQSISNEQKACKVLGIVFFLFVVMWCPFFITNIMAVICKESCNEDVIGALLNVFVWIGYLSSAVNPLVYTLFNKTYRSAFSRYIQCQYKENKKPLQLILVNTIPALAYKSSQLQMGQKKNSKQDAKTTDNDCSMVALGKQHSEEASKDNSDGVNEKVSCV
Sequence of Muscarinic acetylcholine receptor M1 (Homo sapiens) (P11229 whole entry, looked up): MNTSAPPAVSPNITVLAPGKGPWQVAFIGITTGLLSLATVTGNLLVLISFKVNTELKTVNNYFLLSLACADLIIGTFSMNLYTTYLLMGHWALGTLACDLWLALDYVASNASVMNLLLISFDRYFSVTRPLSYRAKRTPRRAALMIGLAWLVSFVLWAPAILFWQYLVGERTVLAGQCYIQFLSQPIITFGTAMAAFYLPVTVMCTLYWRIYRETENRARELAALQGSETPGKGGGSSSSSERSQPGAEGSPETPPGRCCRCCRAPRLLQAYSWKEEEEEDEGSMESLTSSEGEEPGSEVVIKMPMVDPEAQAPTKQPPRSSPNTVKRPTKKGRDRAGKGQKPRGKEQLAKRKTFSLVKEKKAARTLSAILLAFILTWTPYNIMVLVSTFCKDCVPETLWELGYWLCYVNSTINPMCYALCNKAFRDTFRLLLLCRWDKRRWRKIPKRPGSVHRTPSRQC
Sequence of D(2) dopamine receptor (Homo sapiens) (P14416 whole entry, looked up): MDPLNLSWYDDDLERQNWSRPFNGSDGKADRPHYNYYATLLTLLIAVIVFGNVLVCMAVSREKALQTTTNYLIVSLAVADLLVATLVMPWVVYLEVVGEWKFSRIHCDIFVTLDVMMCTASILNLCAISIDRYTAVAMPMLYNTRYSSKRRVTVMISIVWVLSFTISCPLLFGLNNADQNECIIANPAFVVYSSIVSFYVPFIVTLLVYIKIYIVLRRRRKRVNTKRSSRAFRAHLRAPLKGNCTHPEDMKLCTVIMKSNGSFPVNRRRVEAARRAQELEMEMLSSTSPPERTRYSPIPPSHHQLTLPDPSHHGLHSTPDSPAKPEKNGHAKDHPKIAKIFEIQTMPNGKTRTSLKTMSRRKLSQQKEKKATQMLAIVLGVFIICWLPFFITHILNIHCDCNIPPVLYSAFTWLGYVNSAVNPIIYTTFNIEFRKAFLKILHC
Sequence of Beta-2 adrenergic receptor (Homo sapiens) (P07550 whole entry, looked up): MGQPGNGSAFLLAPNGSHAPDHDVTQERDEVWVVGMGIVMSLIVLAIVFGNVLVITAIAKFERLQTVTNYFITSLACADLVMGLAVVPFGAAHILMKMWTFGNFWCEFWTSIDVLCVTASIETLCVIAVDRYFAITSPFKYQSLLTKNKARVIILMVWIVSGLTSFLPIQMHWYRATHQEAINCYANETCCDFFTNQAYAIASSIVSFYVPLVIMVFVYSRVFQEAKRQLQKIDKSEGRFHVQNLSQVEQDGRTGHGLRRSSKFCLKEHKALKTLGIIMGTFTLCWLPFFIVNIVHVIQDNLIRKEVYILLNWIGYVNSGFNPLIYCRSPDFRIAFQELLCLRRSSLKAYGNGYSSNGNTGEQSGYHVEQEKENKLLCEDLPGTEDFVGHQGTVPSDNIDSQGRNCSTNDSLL
Sequence of KiSS-1 receptor (Homo sapiens) (Q969F8 whole entry, looked up): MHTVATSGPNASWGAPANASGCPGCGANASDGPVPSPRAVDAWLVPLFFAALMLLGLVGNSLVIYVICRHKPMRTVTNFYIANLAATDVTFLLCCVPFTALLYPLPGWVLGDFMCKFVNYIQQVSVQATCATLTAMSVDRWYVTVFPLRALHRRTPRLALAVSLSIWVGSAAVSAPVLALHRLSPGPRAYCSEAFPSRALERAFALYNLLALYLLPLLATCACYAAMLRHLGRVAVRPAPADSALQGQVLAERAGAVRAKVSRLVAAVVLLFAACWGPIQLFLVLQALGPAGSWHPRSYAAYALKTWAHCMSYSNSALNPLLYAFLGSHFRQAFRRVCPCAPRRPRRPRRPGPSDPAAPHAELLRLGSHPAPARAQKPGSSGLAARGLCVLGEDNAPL
Sequence of Gonadotropin-releasing hormone receptor (Homo sapiens) (P30968 whole entry, looked up): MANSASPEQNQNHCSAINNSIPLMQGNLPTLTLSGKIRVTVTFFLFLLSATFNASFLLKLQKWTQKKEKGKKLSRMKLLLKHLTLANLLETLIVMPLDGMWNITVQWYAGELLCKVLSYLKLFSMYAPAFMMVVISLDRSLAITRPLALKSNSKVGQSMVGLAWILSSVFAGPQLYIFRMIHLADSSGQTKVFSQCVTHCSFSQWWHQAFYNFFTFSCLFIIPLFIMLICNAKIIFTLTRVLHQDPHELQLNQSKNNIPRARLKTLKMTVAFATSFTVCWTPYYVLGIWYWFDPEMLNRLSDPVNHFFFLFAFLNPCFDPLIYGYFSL

For `CC(C)COC(=O)CC(C(=O)OCC(C)C)S(=O)(=O)O` (centres undefined), the Potency entry in [1], in experiment [2], in [3], in experiment [4], in experiment [5] and in experiment [6] was “inactive” throughout. In addition, the Potency result in experiment [7], in [8], in experiment [9], in experiment [10], in experiment [11] and in experiment [12] was “inactive” each time. For the same molecule, the Potency result in experiment [13], in experiment [14], in experiment [15], in experiment [16] and in [17] was “inactive” each time.

On to `CCOc1ccc2nc(N)sc2c1`, for which the Potency entry in [1], in experiment [2], in [3], in experiment [18], in [8] and in experiment [9] was “inactive” throughout. In addition, the Potency result in experiment [10], in [11], in [19], in experiment [12], in experiment [13] and in [14] was “inactive” each time. Moreover, the Potency entry in experiment [15], in experiment [16] and in experiment [17] was “inactive” throughout.

`NNC(=O)OCc1ccccc1`: the Potency entry in [1], in experiment [2], in experiment [3], in [6], in [8] and in [10] was “inactive” each time. Moreover, the Potency entry in [11], in experiment [19], in [12], in [13], in experiment [14] and in experiment [15] was “inactive” each time. The Potency result in experiment [16] and in experiment [17] was “inactive” throughout.

Consider `CCCCCCCC/C=C\CCCCCCCC(=O)OCCOC(=O)CCCCCCC/C=C\CCCCCCCC`, for which the Potency result in experiment [1], in experiment [2], in [3], in [4], in [5] and in [6] was “inactive” each time. Also, the Potency entry in experiment [7], in experiment [8], in [9], in experiment [10], in [11] and in experiment [19] was “inactive” throughout. For the same molecule, the Potency result in [12], in [13], in experiment [15] and in experiment [16] was “inactive” each time.

In the case of `CCN(CCC#N)c1ccc(N=Nc2c(Cl)cc([N+](=O)[O-])cc2Cl)cc1`, the Potency entry in experiment [1], in experiment [2], in experiment [18], in experiment [4], in [6] and in [8] was “inactive” throughout. Also, the Potency entry in [9], in [11], in experiment [12], in [13], in [14] and in experiment [15] was “inactive” each time. The Potency result in [16] and in experiment [17] was “inactive” in each case.

For the molecule `Oc1ccc(N=Nc2ccccc2)cc1`, the Potency in experiment [1] is 55.2 µM (active). The Potency result in experiment [2], in experiment [18], in experiment [4], in experiment [5], in experiment [6] and in experiment [7] was “inactive” in each case. The Potency entry in [9], in experiment [11], in experiment [19], in [12], in experiment [13] and in experiment [14] was “inactive” in each case. Besides, the Potency result in experiment [16] and in experiment [17] was “inactive” throughout.

Turning to `COc1nc(N)nc2c1ncn2[C@@H]1O[C@H](CO)[C@@H](O)[C@@H]1O`, the Potency result in [1], in experiment [3], in experiment [18], in experiment [4], in [5] and in experiment [6] was “inactive” throughout. Also, the Potency result in [7], in experiment [8], in [9], in [10], in [11] and in [19] was “inactive” each time. Besides, the Potency entry in experiment [12], in experiment [13], in experiment [14] and in experiment [16] was “inactive” each time.

As to `CCN(CC)CCOC(=O)C(c1ccccc1)C1CCCCC1` (centres undefined), the Potency result in experiment [1], in [2], in [18], in experiment [4], in experiment [6] and in experiment [7] was “inactive” each time. Also, the Potency entry in experiment [14], in [15], in experiment [20] and in [16] was “inactive” in each case. For the same molecule, in experiment [19], the Potency is 41 nM (active).

`CCCCCCCCCCCCCC[P+](CCCC)(CCCC)CCCC` (tested in a mixture with another compound): the Potency in [1] was 10.9 µM (active); in experiment [8], 16.3 µM (active); in experiment [17] it was 27.5 µM (active). The Potency result in [2], in experiment [18], in [6], in experiment [11], in experiment [12] and in experiment [15] was “inactive” each time. Besides, the Potency entry in [20] and in experiment [16] was “inactive” throughout.

The values above are taken from PubChem BioAssay (Tox21).
